Source: PubChem
ST2 inh: inhibitors of human ST2 (IL1RL1) binding to IL-33, primary screen, biochemical, AlphaLISA; Interleukin-1 receptor-like 1 (Homo sapiens), Q01638; AlphaLISA ST2-Fc/biotin-IL-33 interaction, 1 h; inhibition, % for hits at 17 µM; AID 1259354, 2018; 2.3% of 78,000 active; in the data active = inhibition above about 30%
Target sequence (Q01638 whole entry, looked up): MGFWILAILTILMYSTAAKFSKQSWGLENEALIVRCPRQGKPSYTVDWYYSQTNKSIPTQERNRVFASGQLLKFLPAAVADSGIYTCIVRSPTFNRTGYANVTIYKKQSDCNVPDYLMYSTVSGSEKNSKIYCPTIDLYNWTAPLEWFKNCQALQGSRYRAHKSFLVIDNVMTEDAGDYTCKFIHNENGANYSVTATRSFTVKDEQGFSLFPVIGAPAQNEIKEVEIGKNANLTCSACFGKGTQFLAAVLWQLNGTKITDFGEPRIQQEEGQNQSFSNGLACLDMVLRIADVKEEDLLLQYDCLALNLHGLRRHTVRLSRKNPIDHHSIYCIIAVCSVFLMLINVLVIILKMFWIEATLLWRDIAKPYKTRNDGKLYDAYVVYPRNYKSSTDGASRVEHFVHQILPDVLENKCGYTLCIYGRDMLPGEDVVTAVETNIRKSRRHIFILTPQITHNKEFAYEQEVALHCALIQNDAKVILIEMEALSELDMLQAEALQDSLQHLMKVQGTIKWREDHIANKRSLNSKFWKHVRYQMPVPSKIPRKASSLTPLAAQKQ
Numbers stand for hits; . = inactive; ! = a repeat was not active. The full list was thinned out, with hits kept by preference.

SMILES	ST2 inh
CCOCCCn1c(=N)c(C(=O)NCCc2ccccc2)cc2c(=O)n3ccccc3nc21	.
CCCn1c(CNC(=O)COC)nc2ccccc21	.
COc1ccc(N2CN=c3s/c(=C\c4cccc([N+](=O)[O-])c4)c(=O)n3C2)cc1	33.0%
COc1ccc(-c2nn(-c3ccccc3C)cc2CNCCN2CCOC2=O)cc1F	.
Cc1ccc(Sc2c(C)nn(C(=O)CNS(=O)(=O)c3ccc(Cl)cc3)c2C)cc1	.
CCSC1=N/C(=C\c2c(OC)cc(OC)cc2OC)C(=O)S1	38%
Cc1ccccc1-n1c(O)c(C=Nc2ccccc2)c2ccccc2c1=O	47.0%
Cc1cc(OCC(=O)N2CCC(C(N)=O)CC2)cc(C)c1Br	.
Cc1[nH]c2c(CNC(=O)Cc3ccccc3)cc(F)cc2c1C	.
Cc1cc(N(C)C)nc(Nc2ccc(NC(=O)c3ccccc3C)cc2)n1	31%
Cc1cc(/C=C2\C(=O)NC(=O)N(C)C2=O)c(C)n1-c1ccc(F)c(Cl)c1	46%
O=c1oc2c(CN3CCCCC3)c(O)ccc2cc1-c1nc2ccccc2s1	.
O=C1NC(=Nc2ccccc2)SC1Cc1cccc([N+](=O)[O-])c1 (stereo not drawn)	.
CCOC(CCNC(=O)c1cc2cc3ccc(OC)cc3nc2s1)OCC	.
Cc1nc2cc(-c3ccccc3)nn2c(C)c1CCC(=O)NC1CCCCCC1	.
COc1ccc2cc3cc(C(=O)Nc4cccnc4)oc3nc2c1	.
COC(=O)c1cc(N2C(=O)C3C4C=CC(O4)C3C2=O)ccc1Cl (stereo not drawn)	.
CC(c1nccs1)N(C)C(=O)CCC(=O)Nc1ccc(F)c(Cl)c1 (stereo not drawn)	.
CCOc1ccc2nc(N=Cc3nc(-c4ccc(Br)cc4)oc3O)sc2c1	.
O=C(Nc1cccc2nccnc12)c1ccccc1	.
CCCCNC(=O)CN1C(=O)/C(=C\c2ccc(Cl)cc2)Sc2ccccc21	.
O=[N+]([O-])c1ccc(S(=O)(=O)N2CCN(c3ccccc3)CC2)cc1	.
COc1ccc(OCc2nc3ccccc3[nH]2)cc1	.
O=S(=O)(c1ccc(Br)cc1)N1CCN(Cc2ccccc2)CC1	.
CC1=C(C(=O)N(C)Cc2ccc3nsnc3c2)C(C)NC(=O)N1 (stereo not drawn)	.
SMILES	ST2 inh
O=[N+]([O-])c1ccc2nc(-c3ccco3)c(-c3ccco3)nc2c1	36.0%
Cn1ccn2ncc(C(=O)NC3CCCN(C(=O)c4cccs4)C3)c12 (stereo not drawn)	.
Cc1ccc(NC2c3ccccc3C(=O)N2Cc2ccccc2)cc1F (stereo not drawn)	.
O=C1NC(=O)c2cc(N=Cc3ccc(Cl)cc3Cl)ccc21	70.0%
O=C(NCCc1cnn(-c2ccccc2)c1)C1CC(Cc2ccccc2Cl)=NO1 (stereo not drawn)	.
Cc1ccc(-n2c(SC(C)c3ccccc3)nc3c(c2=O)SCC3)cc1 (stereo not drawn)	31%!
O=C(NCCCn1ccnc1)c1cc2nc(-c3cccs3)cc(C(F)(F)F)n2n1	.
O=c1c2ccccc2nc(/C=C/c2ccc3c(c2)OCO3)n1-c1ccc([N+](=O)[O-])cc1	.
COc1cc(NC(=O)C(C(C)C)N2C(=O)c3ccccc3C2=O)c(OC)cc1Cl (stereo not drawn)	41.0%
COC(=O)C1=NN(C(=O)c2cccc(OC)c2)C(O)(c2ccc(Cl)cc2)C1 (stereo not drawn)	.
O=C(COc1ccc(Br)cc1Br)NCC1CCCO1 (stereo not drawn)	.
Cc1c(C(=O)N2CCOCC2)oc2ccc(S(=O)(=O)N3CC(C)CC(C)C3)cc12 (stereo not drawn)	.
O=C(c1ccccc1)C1CCCN(Cc2nc(-c3ccc(C(F)(F)F)cc3)no2)C1 (stereo not drawn)	.
COc1ccc(C(=O)Nc2cc(OC)cc(OC)c2)cc1	.
Cc1ccc(CN2C(=O)CSc3ccc(C(=O)NC4CCCCC4C)cc32)cc1 (stereo not drawn)	.
COc1ccc(C(=O)N2CCCCCC2)cc1OC	.
COc1ccc(C2=NN(CN3C(=O)C(=O)c4ccccc43)C(c3ccc(OC)cc3)C2)cc1 (stereo not drawn)	36%
O=C(O)[C@@H]1[C@H](C(=O)Nc2cccc3cccnc23)[C@@H]2C=C[C@H]1C2	.
Cn1cc(C(c2ccc([N+](=O)[O-])o2)c2cn(C)c3ccccc23)c2ccccc21	41.0%
COc1ccc2[nH]c3c(c2c1)CCNC3=O	.
COc1ccc(C(=O)N2CCCCC2)cc1[N+](=O)[O-]	.
COc1ccc(C(=O)Nc2c(C)ccc3nsnc23)cc1OC	.
COc1ccc(CC2SC(=Nc3ccccc3)NC2=O)cc1 (stereo not drawn)	31%
COc1ccc(Nc2cc(C)nc(Nc3ccc(NC(=O)CCC4CCCCC4)cc3)n2)cc1	40%
CN(C)c1ccc(C2C(C(=O)c3cc4ccccc4o3)=C(O)C(=O)N2CCCn2ccnc2)cc1 (stereo not drawn)	.
SMILES	ST2 inh
CC(=O)N(CC1=CCCN(C(C)C(N)=O)C1)C1CCCCC1 (stereo not drawn)	.
Cc1onc(-c2ccccc2Cl)c1C(=O)Nc1sc2c(c1C#N)CCC(C)C2 (stereo not drawn)	.
N#CSCc1ccc([N+](=O)[O-])cc1	.
CC[C@H]1CN(C(=O)c2cccnc2N2CCOCC2)CC[C@@]1(C)O	.
CN(C)S(=O)(=O)c1cc([N+](=O)[O-])ccc1N1CCCCCC1	.
COc1cccc(NC(=O)/C(C#N)=C\c2cn(Cc3ccccc3)c3ccccc23)c1	35%
O=C(O)c1[nH]c2ccccc2c1CC(=O)N1CCN(c2cccc(Cl)c2)CC1	.
CCSCCOC(=O)C1=C(C)NC2=C(C(=O)CCC2)C1c1cccc(Br)c1 (stereo not drawn)	.
O=C(c1ccc(S(=O)(=O)N2CCCC2)cc1)N1CCN(C/C=C/c2ccccc2)CC1	.
COc1cc(C(=O)Nc2ccc(-c3nc4cc(C)ccc4o3)c(O)c2)cc(OC)c1OC	.
CCC(C)OC(=O)C1=C(C)NC2=C(C(=O)C(C(=O)OC)C(C)C2)C1c1cccc(F)c1 (stereo not drawn)	.
Fc1ccc(NC2CCCN(Cc3cccc4ncccc34)C2)cc1 (stereo not drawn)	.
COc1cccc(NC(=O)N[C@H]2[C@H](O)[C@@H](N3CCCC3)[C@@H]3OC[C@H]2O3)c1	47.0%
Cc1nc2c(ccc3nc(NC(=O)c4ccccc4)sc32)s1	.
COc1cc([N+](=O)[O-])cc(CN2CCN(c3ccccc3F)CC2)c1O	.
COc1cc(OC)c(C2Nc3ccccc3-c3nnc(SC)nc3O2)c(OC)c1 (stereo not drawn)	.
O=C(O)c1ccccc1C1CCN(C(=O)c2ccccc2-n2cncn2)C1 (stereo not drawn)	.
COc1ccc2cc(C(=O)NC(C)=O)c(=Nc3ccc(F)cc3)oc2c1	.
CCCCNS(=O)(=O)c1cc(Br)cc2c1N(C(=O)CC)CC2	.
CC(C)C[C@H]1CN(C(=O)c2ccc(-c3nnn(C)n3)cc2)CC[C@@]1(C)O	.
COCCNC(=O)c1c(NC(=O)COc2ccccc2F)sc2c1CCCC2	.
O=C(Nc1ccc(F)cc1F)C1c2ccccc2Oc2ccccc21	.
COc1ccc(/C=C(/NC(=O)c2ccco2)C(=O)Nc2ccc(OC)cc2)cc1	.
Cc1c(Cl)cccc1-n1ncnc1-c1cccc([N+](=O)[O-])c1	35.0%
COc1ccccc1C(CC(=O)O)c1ccco1 (stereo not drawn)	.
COc1ccc(C(=O)N2CCCC(CNC(=O)C3(c4ccc(Cl)cc4)CC3)C2)cc1F (stereo not drawn)	.
